“And” between values parts separate entries of the source, which are not always exact repeats. Identical values can stand only once. Records with an inconclusive call do not appear. The source made the active and inactive calls. Rule for the calls: active = hit-call score of the fitted dose curve at least 0.9, where 1 is the maximum; inconclusive = response in the unintended direction; inactive = score below 0.9.

Our source for the outcome and AC50 values is PubChem BioAssay (EPA / NIEHS).

Test [1] can be described thus: ATG_M_06_XSP2: Attagene TRANS-FACTORIAL Multi-Species (XSP2) HepG2 Assay for M06 Transcription Factor (Internal Marker) (AID 2283811).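 Note: hits are increases in signal above the DMSO baseline.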 An outline of the steps:
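HepG2 cells transiently transfected with GAL4-UAS multiple reporter units, medium containing 3 nM 6-alpha-fluorotestosterone and 1.5 nM norgestrel; reporter mRNA measured 24 hours post-dosing by RT-PCR and capillary electrophoresis. Internal background marker, gain of signal vs DMSO.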

Test [2] deals with Estrogen receptor beta (Homo sapiens) (UniProt Q92731). In words: ATG_hERb_XSP2: Attagene TRANS-FACTORIAL Multi-Species (XSP2) HepG2 Assay for human Estrogen Receptor (ERb) (AID 2283813).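 Note: actives raise reporter mRNA above DMSO so AC50 reflects agonist induction.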 An outline of the steps: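 HepG2 cells transiently transfected with GAL4-UAS reporter units and chimeric human ERb-Gal4, 24 h exposure. Reporter mRNA quantified by RT-PCR with FAM labelling, HpaI digestion and capillary electrophoresis; gain of signal versus DMSO.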
Estrogen receptor beta (Homo sapiens), sequence (Q92731 whole entry, looked up, the tested form may be a part): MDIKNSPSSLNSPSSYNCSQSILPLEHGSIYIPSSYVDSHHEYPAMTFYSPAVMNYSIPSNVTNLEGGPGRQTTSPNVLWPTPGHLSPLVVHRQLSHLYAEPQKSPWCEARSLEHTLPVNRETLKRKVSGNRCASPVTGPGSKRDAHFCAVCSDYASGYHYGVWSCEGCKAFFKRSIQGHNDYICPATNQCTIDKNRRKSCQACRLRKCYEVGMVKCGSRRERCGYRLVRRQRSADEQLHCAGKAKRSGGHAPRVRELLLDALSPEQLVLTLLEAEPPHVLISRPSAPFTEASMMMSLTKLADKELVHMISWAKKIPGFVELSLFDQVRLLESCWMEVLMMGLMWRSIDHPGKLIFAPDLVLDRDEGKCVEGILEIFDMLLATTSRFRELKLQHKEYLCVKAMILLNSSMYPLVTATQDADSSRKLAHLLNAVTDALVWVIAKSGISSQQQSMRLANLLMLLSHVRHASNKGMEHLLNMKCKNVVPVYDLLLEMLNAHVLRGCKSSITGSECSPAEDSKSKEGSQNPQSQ

Test [3] deals with zebrafish Estrogen Receptor (ER1), esr1 (gene 259252) (UniProt P57717). In words: ATG_zfER1_XSP2: Attagene TRANS-FACTORIAL Multi-Species (XSP2) HepG2 Assay for zebrafish Estrogen Receptor (ER1) (AID 2283816). The gist of the method:
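HepG2 cells transiently transfected with a GAL4-UAS reporter and a chimeric zebrafish ER1-Gal4 construct, dosed 24 h. Reporter mRNA quantified by RT-PCR, labelling, HpaI digestion and capillary electrophoresis, relative to DMSO.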

Test [4] concerns zebrafish Estrogen Receptor (ER2a), gene 317734. The test can be described thus: ATG_zfER2a_XSP2: Attagene TRANS-FACTORIAL Multi-Species (XSP2) HepG2 Assay for zebrafish Estrogen Receptor (ER2a) (AID 2283818).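 Note: hits raise reporter mRNA so AC50 reflects activation of zebrafish ER2a.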 The gist of the method:
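HepG2 cells transiently transfected with GAL4-UAS reporter units and chimeric zebrafish ER2a-Gal4, exposed 24 h; medium contains 3 nM 6-alpha-fluorotestosterone and 1.5 nM norgestrel. Reporter mRNA quantified by RT-PCR, HpaI digestion, capillary electrophoresis; gain versus DMSO.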

The test system of test [5] is frog Estrogen Receptor (ER), gene 398734. In words: ATG_frER1_XSP2: Attagene TRANS-FACTORIAL Multi-Species (XSP2) HepG2 Assay for frog Estrogen Receptor (ER) (AID 2283821).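 Note: hits raise reporter mRNA above DMSO baseline so potency means agonist or activator.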 The gist of the method: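 HepG2 cells transiently transfected with GAL4-UAS reporter units expressing a chimeric frog ER-Gal4 protein; 24 h exposure. Reporter mRNA quantified by RT-PCR, fluorescent labelling and capillary electrophoresis; gain of signal fitted against DMSO baseline.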

The test system of test [6] is zebrafish Estrogen Receptor (ER2b), gene 317733. In words: ATG_zfER2b_XSP2: Attagene TRANS-FACTORIAL Multi-Species (XSP2) HepG2 Assay for zebrafish Estrogen Receptor (ER2b) (AID 2283823).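 Note: fitted upward as reporter gain over DMSO so potency reflects activation.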 The gist of the method:
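Read-out: fluorescent reporter mRNA, measured by RT-PCR then capillary electrophoresis after HpaI digestion. HepG2 cells carried transiently transfected multi-reporter TRANS constructs (NR-Gal4 chimeras); 24 h chemical exposure; activity scored upward versus DMSO control.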

Test [7] in a line: ATG_M_32_XSP2: Attagene TRANS-FACTORIAL Multi-Species (XSP2) HepG2 Assay for M19 Transcription Factor (Internal Marker) (AID 2283826). An outline of the steps: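 HepG2 cells transiently transfected with GAL4-UAS reporter transcription units, dosed with compound for 24 h in presence of 3 nM 6-alpha-fluorotestosterone and 1.5 nM norgestrel; reporter mRNA quantified by RT-PCR, FAM labelling, HpaI digestion and capillary electrophoresis.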

Test [8] concerns frog Estrogen Receptor (ER2), gene 100174814. The test can be described thus: ATG_frER2_XSP2: Attagene TRANS-FACTORIAL Multi-Species (XSP2) HepG2 Assay for frog Estrogen Receptor (ER2) (AID 2283828). An outline of the steps: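 HepG2 cells transiently transfected with multiplexed GAL4-UAS reporter units expressing chimeric frog ER2–Gal4 protein; reporter mRNA measured 24 h after chemical dosing by RT-PCR, fluorescent labeling and capillary electrophoresis. Gain-of-signal fitted relative to DMSO baseline.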

The target of test [9] is Peroxisome proliferator-activated receptor gamma (Homo sapiens) (UniProt P37231). The test can be described thus: ATG_hPPARg_XSP2: Attagene TRANS-FACTORIAL Multi-Species (XSP2) HepG2 Assay for human Peroxisome Proliferator-activated Receptor gamma (PPARg) (AID 2283829).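 Note: actives raise reporter mRNA above DMSO so AC50 reflects PPARg activation.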 An outline of the steps:
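HepG2 cells transiently transfected with multiplexed GAL4-UAS reporter units for chimeric NR-Gal4 receptors, dosed 24 h. Reporter mRNA quantified by RT-PCR, 6-FAM labeling, HpaI digestion and capillary electrophoresis; gain-of-signal fitted against DMSO baseline.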

Test [10] has as its target mouse Peroxisome Proliferator-activated Receptor gamma (PPARg), Pparg (gene 19016) (UniProt P37238). In words: ATG_mPPARg_XSP2: Attagene TRANS-FACTORIAL Multi-Species (XSP2) HepG2 Assay for mouse Peroxisome Proliferator-activated Receptor gamma (PPARg) (AID 2283830).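 Note: hits are gains in reporter mRNA above DMSO so AC50 marks activation.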 An outline of the steps: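 HepG2 cells transiently transfected with GAL4-UAS reporter units for chimeric NR-Gal4 proteins including mouse PPARg, exposed 24 h; medium contained 3 nM 6-alpha-fluorotestosterone and 1.5 nM norgestrel. Reporter mRNA quantified by RT-PCR, HpaI digestion and capillary electrophoresis, vs DMSO.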

Test [11] concerns the target zebrafish Thyroid Hormone Receptor alpha (TRa), thraa (gene 30670) (UniProt Q98867). In words: ATG_zfTRa_XSP2: Attagene TRANS-FACTORIAL Multi-Species (XSP1) HepG2 Assay for zebrafish Thyroid Hormone Receptor alpha (TRa) (AID 2283832).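 Note: actives raise zebrafish TRa-Gal4 reporter transcript above DMSO baseline.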 The gist of the method: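 HepG2 transiently transfected with GAL4-UAS reporter units and chimeric zebrafish TRa-Gal4; reporter mRNA quantified after 24 h dosing by RT-PCR, HpaI digestion and capillary electrophoresis fluorescence. Gain of signal vs DMSO; XSP2 medium contains 3 nM 6-alpha-fluorotestosterone, 1.5 nM norgestrel.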

The subject of test [12] is turtle Estrogen Receptor (ERa), gene 101933533. The test can be described thus: ATG_trERa_XSP2: Attagene TRANS-FACTORIAL Multi-Species (XSP2) HepG2 Assay for turtle Estrogen Receptor (ERa) (AID 2283812).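 Note: human HepG2 liver cells transiently expressing turtle ERa-Gal4 chimeric receptor; actives raise reporter signal above DMSO so AC50 reflects agonist activity.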 An outline of the steps: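 HepG2 cells transiently transfected with GAL4-UAS reporter units expressing turtle ERa-Gal4 chimera. Reporter mRNA measured after 24 h dosing by RT-PCR, fluorescent labelling and capillary electrophoresis; gain of signal fitted versus DMSO.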

The test system of test [13] is turtle Androgen Receptor (AR), gene 101947425. The test can be described thus: ATG_trAR_XSP2: Attagene TRANS-FACTORIAL Multi-Species (XSP2) HepG2 Assay for turtle Androgen Receptor (AR) (AID 2283815).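 Note: potency for gain of reporter signal meaning activation above DMSO baseline.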 An outline of the steps: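 HepG2 cells transiently transfected with GAL4-UAS reporter units for chimeric NR-Gal4 receptors; 24 h dosing in presence of 3 nM 6-alpha-fluorotestosterone and 1.5 nM norgestrel. Reporter mRNA by RT-PCR and capillary electrophoresis, gain of signal versus DMSO.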

Test [14] addresses chicken Estrogen Receptor (ERa), ESR1 (gene 396099) (UniProt P06212). In words: ATG_chERa_XSP2: Attagene TRANS-FACTORIAL Multi-Species (XSP2) HepG2 Assay for chicken Estrogen Receptor (ERa) (AID 2283817).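 Note: actives raise reporter signal above DMSO so AC50 reflects ER activation.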 The gist of the method:
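Transiently transfected HepG2 cells expressing chimeric chicken ERa-GAL4 reporter units, dosed 24 h with 3 nM 6-alpha-fluorotestosterone and 1.5 nM norgestrel present. Reporter mRNA measured by RT-PCR and capillary electrophoresis; gain-of-signal fitted relative to DMSO.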

In test [15] the test system is chicken Androgen Receptor (AR), gene 422165. In words: ATG_chAR_XSP2: Attagene TRANS-FACTORIAL Multi-Species (XSP2) HepG2 Assay for chicken Androgen Receptor (AR) (AID 2283819).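 Note: hits raise reporter mRNA above DMSO so potency is for activation.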 An outline of the steps:
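HepG2 cells transiently transfected with chicken AR–GAL4 chimeric reporter constructs, stimulated with 3 nM 6-alpha-fluorotestosterone plus 1.5 nM norgestrel, dosed 24 h. Reporter mRNA quantified by RT-PCR and capillary electrophoresis; gain of signal fitted versus DMSO.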

Test [16] addresses human Androgen Receptor (AR), AR (gene 367) (UniProt P10275). In words: ATG_hAR_XSP2: Attagene TRANS-FACTORIAL Multi-Species (XSP2) HepG2 Assay for human Androgen Receptor (AR) (AID 2283820). An outline of the steps:
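HepG2 cells transiently transfected with GAL4-UAS reporter units driven by chimeric NR-Gal4 proteins, stimulated with 3 nM 6-alpha-fluorotestosterone plus 1.5 nM norgestrel. Reporter mRNA quantified 24 h after dosing by RT-PCR and capillary electrophoresis; gain-of-signal versus DMSO.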

Test [17] has as its system frog Androgen Receptor (AR), gene 399456. In words: ATG_frAR_XSP2: Attagene TRANS-FACTORIAL Multi-Species (XSP2) HepG2 Assay for frog Androgen Receptor (AR) (AID 2283824).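 Note: actives raise reporter signal above DMSO so AC50 reflects agonist-like induction.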 An outline of the steps:
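HepG2 cells transiently transfected with GAL4-UAS reporter units and frog (Xenopus laevis) AR-Gal4 chimera; reporter mRNA measured 24 h after dosing by RT-PCR and capillary electrophoresis. Gain of signal fitted relative to DMSO baseline.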

In test [18] the target is GAL4 Transcription Factor (Internal Marker), GAL4 (gene 855828) (UniProt P04386). The test can be described thus: ATG_GAL4_XSP2: Attagene TRANS-FACTORIAL Multi-Species (XSP2) HepG2 Assay for GAL4 Transcription Factor (Internal Marker) (AID 2283814).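 Note: GAL4 reporter mRNA background control in MRTU transfected cells not a receptor target.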 An outline of the steps: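 HepG2 cells transiently transfected with GAL4-UAS reporter units, stimulated with 3 nM 6-alpha-fluorotestosterone plus 1.5 nM norgestrel, dosed 24 h. Reporter mRNA by RT-PCR/capillary electrophoresis; gain-of-signal fit versus DMSO, background control.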
GAL4 Transcription Factor (Internal Marker), GAL4 (gene 855828), sequence (P04386 whole entry, looked up, the tested form may be a part): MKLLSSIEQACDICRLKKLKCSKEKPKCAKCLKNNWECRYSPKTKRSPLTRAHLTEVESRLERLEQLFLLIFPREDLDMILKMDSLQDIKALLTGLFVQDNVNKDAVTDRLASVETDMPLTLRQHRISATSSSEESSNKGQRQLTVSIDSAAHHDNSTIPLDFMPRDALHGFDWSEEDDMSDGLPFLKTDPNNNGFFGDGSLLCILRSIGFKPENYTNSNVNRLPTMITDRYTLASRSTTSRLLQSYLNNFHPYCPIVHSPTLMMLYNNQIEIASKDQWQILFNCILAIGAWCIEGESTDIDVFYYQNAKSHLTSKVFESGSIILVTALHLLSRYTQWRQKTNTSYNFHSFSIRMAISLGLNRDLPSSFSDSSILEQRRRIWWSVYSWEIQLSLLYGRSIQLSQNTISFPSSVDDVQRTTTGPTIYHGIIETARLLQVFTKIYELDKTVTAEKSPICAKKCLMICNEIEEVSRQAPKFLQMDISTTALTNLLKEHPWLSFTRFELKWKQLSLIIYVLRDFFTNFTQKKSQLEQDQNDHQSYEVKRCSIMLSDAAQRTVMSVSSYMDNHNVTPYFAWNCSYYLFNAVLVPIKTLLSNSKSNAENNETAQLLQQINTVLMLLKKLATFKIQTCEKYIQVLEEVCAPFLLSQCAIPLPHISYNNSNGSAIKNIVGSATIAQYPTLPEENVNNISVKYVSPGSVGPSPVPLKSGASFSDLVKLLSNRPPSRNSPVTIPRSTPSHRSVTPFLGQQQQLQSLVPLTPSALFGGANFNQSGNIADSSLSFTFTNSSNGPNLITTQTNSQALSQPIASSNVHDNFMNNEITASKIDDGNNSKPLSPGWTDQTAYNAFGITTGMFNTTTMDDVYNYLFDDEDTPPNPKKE

zebrafish Estrogen Receptor (ER1), esr1 (gene 259252), sequence (P57717 whole entry, looked up, the tested form may be a part): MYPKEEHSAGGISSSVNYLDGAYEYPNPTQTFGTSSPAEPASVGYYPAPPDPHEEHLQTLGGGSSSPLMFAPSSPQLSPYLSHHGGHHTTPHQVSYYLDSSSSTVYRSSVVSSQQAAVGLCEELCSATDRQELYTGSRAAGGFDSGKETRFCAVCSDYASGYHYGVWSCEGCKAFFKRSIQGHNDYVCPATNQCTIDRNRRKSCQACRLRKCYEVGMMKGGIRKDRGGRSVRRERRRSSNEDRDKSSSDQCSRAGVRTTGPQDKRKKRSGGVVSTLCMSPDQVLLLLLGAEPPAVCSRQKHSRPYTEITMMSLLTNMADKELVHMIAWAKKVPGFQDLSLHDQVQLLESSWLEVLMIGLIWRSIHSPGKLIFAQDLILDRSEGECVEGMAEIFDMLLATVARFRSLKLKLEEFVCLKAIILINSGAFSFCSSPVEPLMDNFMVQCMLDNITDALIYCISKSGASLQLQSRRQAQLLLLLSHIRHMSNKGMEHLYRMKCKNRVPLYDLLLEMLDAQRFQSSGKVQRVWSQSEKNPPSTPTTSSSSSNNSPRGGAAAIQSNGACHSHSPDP
chicken Estrogen Receptor (ERa), ESR1 (gene 396099), sequence (P06212 whole entry, looked up, the tested form may be a part): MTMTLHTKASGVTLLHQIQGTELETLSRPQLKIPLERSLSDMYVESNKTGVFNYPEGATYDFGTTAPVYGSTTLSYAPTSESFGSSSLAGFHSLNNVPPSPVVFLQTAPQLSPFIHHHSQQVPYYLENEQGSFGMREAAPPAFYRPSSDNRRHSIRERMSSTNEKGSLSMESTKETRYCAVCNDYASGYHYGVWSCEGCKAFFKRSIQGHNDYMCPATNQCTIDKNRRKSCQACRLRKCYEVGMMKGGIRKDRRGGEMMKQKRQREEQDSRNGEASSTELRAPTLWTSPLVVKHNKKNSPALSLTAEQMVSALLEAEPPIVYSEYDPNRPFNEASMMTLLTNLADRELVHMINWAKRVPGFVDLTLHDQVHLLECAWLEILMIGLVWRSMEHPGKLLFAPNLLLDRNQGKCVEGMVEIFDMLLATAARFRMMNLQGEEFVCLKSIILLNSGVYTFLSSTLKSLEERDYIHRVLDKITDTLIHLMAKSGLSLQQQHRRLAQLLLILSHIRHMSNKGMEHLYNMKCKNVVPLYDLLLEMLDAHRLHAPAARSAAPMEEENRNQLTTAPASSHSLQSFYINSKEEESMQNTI
zebrafish Thyroid Hormone Receptor alpha (TRa), thraa (gene 30670), sequence (Q98867 whole entry, looked up, the tested form may be a part): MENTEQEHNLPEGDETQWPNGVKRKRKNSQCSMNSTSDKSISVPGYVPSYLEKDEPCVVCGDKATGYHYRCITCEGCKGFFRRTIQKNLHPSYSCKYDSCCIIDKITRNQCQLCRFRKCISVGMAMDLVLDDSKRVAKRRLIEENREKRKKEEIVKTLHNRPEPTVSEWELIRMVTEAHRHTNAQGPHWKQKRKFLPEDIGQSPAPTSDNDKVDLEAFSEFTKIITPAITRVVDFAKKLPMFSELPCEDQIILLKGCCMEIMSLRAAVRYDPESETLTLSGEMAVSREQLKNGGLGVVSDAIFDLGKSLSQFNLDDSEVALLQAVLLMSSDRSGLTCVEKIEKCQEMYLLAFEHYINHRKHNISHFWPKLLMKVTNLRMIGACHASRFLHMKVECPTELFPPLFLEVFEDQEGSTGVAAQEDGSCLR
mouse Peroxisome Proliferator-activated Receptor gamma (PPARg), Pparg (gene 19016), sequence (P37238 whole entry, looked up, the tested form may be a part): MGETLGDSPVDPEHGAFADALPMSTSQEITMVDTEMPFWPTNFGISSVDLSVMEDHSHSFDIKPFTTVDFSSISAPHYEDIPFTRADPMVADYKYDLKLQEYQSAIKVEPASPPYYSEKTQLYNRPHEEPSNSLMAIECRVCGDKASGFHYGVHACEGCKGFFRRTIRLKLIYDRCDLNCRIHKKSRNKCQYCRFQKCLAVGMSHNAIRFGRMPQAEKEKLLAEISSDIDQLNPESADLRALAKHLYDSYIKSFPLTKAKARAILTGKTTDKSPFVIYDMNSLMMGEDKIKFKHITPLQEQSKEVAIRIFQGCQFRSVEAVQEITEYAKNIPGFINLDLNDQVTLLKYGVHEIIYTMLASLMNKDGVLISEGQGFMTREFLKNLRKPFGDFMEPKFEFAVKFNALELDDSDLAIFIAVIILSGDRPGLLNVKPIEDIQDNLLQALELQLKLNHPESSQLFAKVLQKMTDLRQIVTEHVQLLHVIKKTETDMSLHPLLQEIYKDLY
Peroxisome proliferator-activated receptor gamma (Homo sapiens), sequence (P37231 whole entry, looked up, the tested form may be a part): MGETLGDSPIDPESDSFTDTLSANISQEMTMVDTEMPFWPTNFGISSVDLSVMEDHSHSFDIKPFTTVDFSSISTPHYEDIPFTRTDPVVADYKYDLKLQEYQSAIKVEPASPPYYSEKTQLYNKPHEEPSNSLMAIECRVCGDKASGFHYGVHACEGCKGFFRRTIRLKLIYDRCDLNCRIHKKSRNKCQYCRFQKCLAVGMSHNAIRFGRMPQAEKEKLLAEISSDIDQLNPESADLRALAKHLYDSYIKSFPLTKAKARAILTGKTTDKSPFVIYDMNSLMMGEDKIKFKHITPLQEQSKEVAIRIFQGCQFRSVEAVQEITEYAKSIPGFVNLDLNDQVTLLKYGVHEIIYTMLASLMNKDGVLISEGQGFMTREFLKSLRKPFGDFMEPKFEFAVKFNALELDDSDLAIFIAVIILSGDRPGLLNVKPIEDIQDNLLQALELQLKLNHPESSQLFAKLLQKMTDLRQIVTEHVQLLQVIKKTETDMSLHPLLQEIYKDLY
human Androgen Receptor (AR), AR (gene 367), sequence (P10275 whole entry, looked up, the tested form may be a part): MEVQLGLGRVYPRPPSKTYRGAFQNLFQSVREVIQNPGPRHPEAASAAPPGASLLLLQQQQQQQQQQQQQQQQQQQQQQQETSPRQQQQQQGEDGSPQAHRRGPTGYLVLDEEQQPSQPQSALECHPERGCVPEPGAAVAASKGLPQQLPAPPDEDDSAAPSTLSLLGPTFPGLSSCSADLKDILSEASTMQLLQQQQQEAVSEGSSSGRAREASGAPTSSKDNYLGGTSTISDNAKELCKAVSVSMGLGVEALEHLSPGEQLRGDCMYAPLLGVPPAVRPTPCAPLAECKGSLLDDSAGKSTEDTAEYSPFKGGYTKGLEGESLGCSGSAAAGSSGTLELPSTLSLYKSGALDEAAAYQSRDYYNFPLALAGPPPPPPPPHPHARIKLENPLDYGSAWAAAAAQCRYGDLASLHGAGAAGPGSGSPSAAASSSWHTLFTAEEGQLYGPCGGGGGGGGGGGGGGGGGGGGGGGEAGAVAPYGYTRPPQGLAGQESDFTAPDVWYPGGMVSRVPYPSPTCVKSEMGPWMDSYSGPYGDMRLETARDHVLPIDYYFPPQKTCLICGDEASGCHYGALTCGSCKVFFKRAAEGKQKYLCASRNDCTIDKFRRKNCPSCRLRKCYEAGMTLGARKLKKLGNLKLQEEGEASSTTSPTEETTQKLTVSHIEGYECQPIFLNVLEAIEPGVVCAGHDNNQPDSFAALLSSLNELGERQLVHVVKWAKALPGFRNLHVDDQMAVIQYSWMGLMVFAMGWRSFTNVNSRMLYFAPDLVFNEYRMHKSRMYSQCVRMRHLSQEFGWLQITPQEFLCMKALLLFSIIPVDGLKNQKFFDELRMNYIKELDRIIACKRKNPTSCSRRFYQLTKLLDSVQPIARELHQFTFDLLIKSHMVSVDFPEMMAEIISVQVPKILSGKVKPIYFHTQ

Regarding `Clc1ccc(C(c2ccc(Cl)cc2)C(Cl)(Cl)Cl)cc1`, the molecule was classed as inactive in [1], in test [2], in [7], in test [9] and in [11]. In addition, the AC50 (commonly the concentration at which the activity in the assay is half-maximal) in test [3] is 100 µM (active); in [4], 22 µM (active); in test [5], 37.2 µM (active); in test [6], 4.56 µM (active); in test [8], 30.9 µM (active); in [10] it was 100 µM (active).
In the case of `C[C@]12C=CC3=C4CCC(=O)C=C4CC[C@H]3[C@@H]1CC[C@@H]2O`, the molecule was classed as inactive in test [1], in test [12], in test [2], in test [3], in test [14] and in test [4]. The outcome in test [5], in [9], in [10] and in test [11] was inactive. The AC50 is 0.00534 µM (active) in [13], 0.00355 µM (active) in test [15], 0.00407 µM (active) in test [16] and 0.0118 µM (active) in test [17].
Take `CCC(C)c1ccc(O)cc1` (stereo not drawn): the outcome in test [1], in test [18], in test [7] and in [11] was inactive. For the same molecule, the AC50 was 6.55 µM (active) and 1.91 µM (active) in test [12]; 5.47 µM (active) and 2.25 µM (active) in test [2]; 37.7 µM (active) and 28.7 µM (active) in test [3]; 6.12 µM (active) and 3.68 µM (active) in test [14]; 14.5 µM (active) and 3.22 µM (active) in test [4]; 5.13 µM (active) and 19.8 µM (active) in test [5]. The AC50 in test [6] is 21 µM (active) and 12.9 µM (active); in [8] it was 9.87 µM (active) and 3.44 µM (active); in test [10], 59.5 µM (active) and 135 µM (active).
